Test results reported in PubChem BioAssay (EPA / NIEHS).
Records with an inconclusive call do not appear. Activity calls are given as the source filed them. The calls were made as follows: active = hit-call score of the fitted dose curve at least 0.9, where 1 is the maximum; inconclusive = response in the unintended direction; inactive = score below 0.9.

These molecules were tested against human Vitamin D Receptor (VDR), VDR (gene 7421) (UniProt P11473) (assay: ATG_VDR_TRANS: Attagene TRANS-FACTORIAL HepG2 Assay for human Vitamin D Receptor (VDR) (AID 2283022)).
Sequence of human Vitamin D Receptor (VDR), VDR (gene 7421) (P11473 whole entry, looked up): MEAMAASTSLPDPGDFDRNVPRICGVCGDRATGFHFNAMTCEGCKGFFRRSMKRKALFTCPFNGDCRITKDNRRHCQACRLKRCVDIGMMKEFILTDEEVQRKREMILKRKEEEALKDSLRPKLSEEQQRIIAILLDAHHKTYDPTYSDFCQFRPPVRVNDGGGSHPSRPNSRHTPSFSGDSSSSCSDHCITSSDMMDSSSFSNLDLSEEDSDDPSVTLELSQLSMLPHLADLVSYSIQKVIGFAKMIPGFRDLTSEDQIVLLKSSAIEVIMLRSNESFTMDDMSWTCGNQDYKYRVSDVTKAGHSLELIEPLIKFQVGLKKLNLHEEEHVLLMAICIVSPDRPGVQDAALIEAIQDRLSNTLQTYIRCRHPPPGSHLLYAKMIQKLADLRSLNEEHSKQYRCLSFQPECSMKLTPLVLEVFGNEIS
Description: ATG_TRANS is a cell-based, multiplexed-readout assay that uses HepG2, a human liver cell line, with measurements taken at 24 hours after chemical dosing in a 24-well plate.ATG_VDR_TRANS is one of 30 assay component(s) measured or calculated from the ATG_TRANS assay. It is designed to make measurements of mRNA induction, a form of inducible reporter, as detected with fluorescence intensity signals by Reverse transcription polymerase chain reaction (RT-PCR) and Capillary electrophoresis technology.Data from the assay component ATG_VDR_TRANS was analyzed into 1 assay endpoint. This assay endpoint, ATG_VDR_TRANS, was analyzed in the positive analysis fitting direction relative to DMSO as the negative control and baseline of activity. Using a type of inducible reporter, measures of mRNA for gain-of-signal activity can be used to understand the reporter gene at the transcription factor-level as they relate to the gene VDR. Furthermore, this assay endpoint can be referred to as a primary readout, because this assay has produced multiple assay endpoints where this one serves a reporter gene function. To generalize the intended target to other relatable targets, this assay endpoint is annotated to the nuclear receptor intended target family, where the subfamily is non-steroidal.
Human liver HepG2 cells are transiently transfected with multiple reporter transcription units (MRTUs) in 6-well plates using FuGene 6 reagent (Roche; 3 ml FuGene/1 mg DNA). The MRTU constructs are regulated by a cis-regulating element (promoter). […] A major difference between the CIS and TRANS system is that in CIS activities of endogenous TFs are measured, whereas the TRANS assay evaluates changes in activities of exogenous, chimeric NR-Gal4 proteins. […] At the end of 24 hour incubation, total RNA was isolated using TriZol reagent (Invitrogen). The isolated RNA is then reverse-transcribed using oligo(dT) primer and Mo-MLV reverse transcriptase (Invitrogen) with DNAse I (Ambion) treatment for 30 min. The one-tenth of the produced cDNA was amplified by PCR using Taq DNA polymerase (Invitrogen) and two reporter sequence-specific primers. The PCR products were fluorescently labeled by primer extension with 6-arboxyfluorescein (6-FAM) 5'-labeled reporter sequence-specific primer (2 min at 95 C, 20 s at 68 C and 10 min at 72 C) and these products were digested with 5U of HpaI (New England Biolabs) for 2h at 37 C. The fragments were purified using Qiaquick PCR columns (Qiagen), analyzed on an ABI 3130xL genetic analyzer (Applied Biosystems) with peak positions identified by using a set of X-rhodamine (ROX)-labeled MapMarker1000 molecular weight standards (BioVentures). The raw capillary electrophoresis data was processed using Attagraph software (Attagene).

outcome, inactive:
COC(=O)c1ccc(C)cc1
C=CCOC(=O)CCC1CCCCC1
COc1cc(C=O)ccc1OC(=O)C(C)C
Cc1ccc2sc3cccc(C)c3c2c1
O=Cc1ccc(F)cc1
Cc1ccc2ccccc2n1
CCCC(C)C=O (stereo not given)
OCCOCCOCCOCCO
O=c1cc(-c2ccccc2)oc2cc(O)cc(O)c12
Cc1ccccc1C=O
O=C(O)c1ccc([N+](=O)[O-])cc1
CCCCOCCOCCSC#N
C[Si](O[Si](C)(C)C)O[Si](C)(C)C
CCC(=O)/C=C/C1C(C)=CCCC1(C)C (stereo not given)
C=C(C)C(=O)Nc1ccc(Cl)c(Cl)c1
CCCCCCCCCCCCCC(=O)O
CC(C)=CCCC(C)=CCCC(C)=CCO
CC(C)=CCO
CCCCCCOC(=O)CCCCC
O=C(O)COCCN1CCN(C(c2ccccc2)c2ccc(Cl)cc2)CC1 (stereo not given)
CCCCCC(CO)CCC (stereo not given)
CC(O)C(C)O (stereo not given)
CCCCCCCCCCCCCCCC(=O)O
CC(=O)OCCC(C)CC(C)(C)C (stereo not given)
C=CC[N+](C)(C)CC=C
C=C[C@@H](C)CCC=C(C)C
CCN(CC)CCOC(=O)c1ccc(N)cc1
OCCOc1cccc(OCCO)c1
BrC1CCC(Br)C(Br)CCC(Br)C(Br)CCC1Br (stereo not given)
O=C(Oc1ccccc1)c1ccc(O)cc1
C=CCOc1nc(OCC=C)nc(OCC=C)n1
C[C@]12CC[C@H]3[C@@H](CCC4=CC(=O)CC[C@@]43C)[C@@H]1CC[C@@H]2C(=O)CO
CCCCCCCCCCCCCCCC(=O)OC[C@H](O)[C@H]1OC(=O)C(O)=C1O
O=C(O)c1cccc(C(F)(F)F)c1
Nc1cccc(S(=O)(=O)c2cccc(N)c2)c1
CC(C)OP(=O)(CP(=O)(OC(C)C)OC(C)C)OC(C)C
C=C(C)[C@@H]1CCC2=CC(=O)C[C@@H](C)[C@]2(C)C1
C=O
COC(C(=O)O)c1ccccc1 (stereo not given)
CCCCOCCOCCOCCOCCO
